# PTAP TSG101 blk = blocks PTAP/TSG101 interaction to inhibit HIV-1 budding; Q99816; Fluorescence polarization, FITC-PTAP peptide / Tsg101 binding; Potency, µM (titrated, usually from 115 µM), for inactives: top-dose activity change, negative = inhibition, most hits filed as inhibitors; 340,000 tested, under 10 active; active means well fitted inhibition curve with a large enough effect in the main read-out, with a control signal flat, not every such curve was filed as active; inconclusive means small, poorly fitted or top-dose-only effect, or effect the other way, or a change in a side signal; inactive means no such curve, though single readings can be large or run the other way; further: % of control where 0% means no effect
# Target sequence (Q99816 whole entry, looked up): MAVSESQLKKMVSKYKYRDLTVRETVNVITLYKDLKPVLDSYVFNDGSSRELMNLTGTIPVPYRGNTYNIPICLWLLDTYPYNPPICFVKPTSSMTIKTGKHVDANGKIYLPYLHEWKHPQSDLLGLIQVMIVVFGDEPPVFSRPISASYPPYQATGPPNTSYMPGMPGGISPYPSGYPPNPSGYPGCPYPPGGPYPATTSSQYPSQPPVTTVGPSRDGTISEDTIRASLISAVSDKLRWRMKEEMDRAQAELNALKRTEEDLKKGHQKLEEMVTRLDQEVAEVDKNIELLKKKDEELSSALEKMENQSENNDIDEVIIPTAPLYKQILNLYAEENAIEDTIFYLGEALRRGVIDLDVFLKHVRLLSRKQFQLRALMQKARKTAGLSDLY
#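 Tsg101 binding domain (10 uM final) was mixed with compound and a FITC-labeled PTAP peptide (50 nM final) in HEPES pH 7.5 buffer with NaCl, Tween 20, EDTA and TCEP; fluorescence polarization was read after 20 min at r.t.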
# KB-3-1 cytotox = kills parental KB-3-1 adenocarcinoma cells. Potency, µM (doses to about 46.1 µM), most hits filed as cytotoxic. KB-3-1 viability, CellTiter-Glo ATP luminescence, 72 h. 400,000 tested, 1.4% active; further: on the % scale 0 is the no-effect control and ±100 the full control effect; nearly all actives have a fitted effect of over 60% in size
#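 Cytotoxicity in the drug-sensitive parental line KB-3-1 was scored as loss of CellTiter-Glo luminescence following 72 h incubation with compound. Values come from curve fitting of normalized concentration-response data.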
# KB-V1 cytotox = KB-V1 MDR subline cytotoxicity; AID 1347076; Potency, µM (titrated, usually from 46.1 µM), most hits filed as cytotoxic; 400,000 tested, 3.4% active; KB-V1 MDR cells viability, CellTiter-Glo, 72 h; further: on the % scale 0 is the no-effect control and ±100 the full control effect; nearly all actives have a fitted effect of over 60% in size
#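 Cytotoxicity via CellTiter-Glo luminescence after 72 h compound exposure at 37 degrees C. Cells: drug-selected KB-V1 line, DMEM phenol-red free plus 10% FBS. Compounds tested at multiple concentrations; normalized data fitted to concentration-effect curves.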
# PINK1 expr mod = changes PINK1 expression; 410,000 tested, 0.2% active; PINK1 immunofluorescence, high-content cytometry, 24 h; Potency, µM (top dose mostly 76.6 µM), inactives show at the highest dose activation (PINK1 increase), hits mostly activators; active means well fitted activation curve with a large enough effect; inconclusive means small, poorly fitted or top-dose-only effect; cell line not stated here; further: % of control where 0% means no effect; nearly all actives have a fitted effect of over 65% in size
#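 Decision-based qHTS: stable cells, 24 h exposure to five compound concentrations, CCCP as control. Fixed cells stained for PINK1 plus nuclear, mitochondrial and cell markers, cytometer read.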
# MCF10A rerep = DNA re-replication induction in MCF 10a cells; MCF 10A DNA re-replication, Hoechst nuclear intensity, 48 h; Potency, µM (highest dose often 46.1 µM), inactives show top-dose activity, positive = re-replication, most hits filed as activators; 350,000 tested, 2.9% active; AID 624296; further: % of control where 0% means no effect; nearly all actives have a fitted effect of over 50% in size
# SW480 rerep = DNA re-replication induction in SW480 cells | SW480 DNA re-replication, Hoechst DNA content imaging, 48 h | Potency, µM (titrated, usually from 46.1 µM), for the others: at the top dose re-replication activation, usual class: activators | 340,000 tested, 1.8% active; further: % of control where 0% means no effect; nearly all actives have a fitted effect of over 55% in size
#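 Image-based read-out: total Hoechst fluorescence of nuclei (405 nm excitation, 500-530 nm emission), with hits raising the fraction of high-intensity nuclei. SW480 colon cells incubated 48 hr with compounds at 37 C.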
# * hit, by the source's call; i = inactive; ? = inconclusive; nt = not tested or not shown; [ ] = dose if it differs, or a comment. Only some compounds are listed: those with a hit (about 6.8% of all), similar ones and a draw of the others. Unless noted, the call rests on the fitted dose curve; in most records, active means well fitted curve in the direction sought with a large enough effect; inconclusive means small, poorly fitted or top-dose-only effect, or another doubt; inactive means no such curve, though single readings can be large; an effect the other way counts as inactive or inconclusive. Potency means the concentration at half of the fitted maximal effect.
SMILES,PTAP TSG101 blk,KB-3-1 cytotox,KB-V1 cytotox,PINK1 expr mod,MCF10A rerep,SW480 rerep
C[C@]12CC[C@H]3c4ccc(O)cc4CC[C@@H]3[C@H]1CC[C@@H]2OC(=O)CCC1CCCC1,nt,nt,nt,nt,?,8%
CCCNC(=O)c1cc2c(c(-c3cccc(-c4ccccc4F)c3)n1)[C@@H](CCO)N(C(=O)CC1CC1)C2,nt,?,23µM*,2%,nt,nt
Fc1ccccc1-c1nc(N2CCCCC2)c2ccccc2n1,1%,?,13µM*,1%,15%,1%
CCN(CC)c1ccc(NC(=O)Cn2cc3c(n2)CCCC3)c(C)c1,nt,i,i,2%,nt,nt
CCOC(=O)c1[nH]c2ccc(F)cc2c1NC(=O)C(C)N1CCc2cc(OC)c(OC)cc2C1 (stereo unspecified),-4%,16µM*,?,-1%,7.3µM*,16µM*
COc1ccccc1N1CCN(C(=O)Cn2cnc3sc(C)c(S(=O)(=O)N4CCC(C)CC4)c3c2=O)CC1,nt,i,i,2%,nt,nt
Cc1ccc2nc3c(cc(C(=O)NC4CCS(=O)(=O)C4)n3Cc3ccccc3)c(=O)n2c1 (stereo unspecified),-4%,i,i,1%,23µM*,23µM*
COc1ccc(Cc2nnc(NC(=O)Nc3ccccc3OC)s2)cc1,10%,?,i,6%,?,22%
CC(C)c1ccc(S(=O)(=O)c2cnc(SCC(=O)Nc3ccc(F)cc3F)nc2N)cc1,nt,i,i,6%,nt,nt
COCCCN1C(=O)c2ccccc2CC1(C)C(=O)NC1CCCCC1 (stereo unspecified),nt,nt,nt,0%,nt,nt
Cc1sc2nc(CN3CCOCC3)nc(NCCc3ccccc3)c2c1C,1%,i,8.2µM*,3%,29%,-7%
Cc1ccccc1NS(=O)(=O)c1cc(C(=O)N2CCc3ccccc3C2)ccc1C,-1%,i,7.3µM*,1%,?,-1%
Cc1cccc(OCc2nnc(SCc3cc(=O)[nH]c4ccccc34)n2-c2ccccc2)c1,-2%,i,18µM*,1%,0%,-75%
CN(Cc1ccccc1)C(=O)C1CCN(S(=O)(=O)c2cccc3nsnc23)CC1,0%,i,?,-1%,20%,21µM*
COc1cccc(NC(=O)CSc2nc3n[nH]c(C)c3c(=N)n2-c2cccc(OC)c2)c1,-2%,i,i,7%,13%,3%
CCCOc1ccc(CCc2n[nH]c(=S)n2Cc2ccccc2)cc1,-8%,i,i,7%,21µM*,2%
COc1ccc2sc(N(CCCN(C)C)C(=O)c3ccc(S(=O)(=O)N(C)Cc4ccccc4)cc3)nc2c1,1%,?,?,-2%,6%,14%
CCOC(=O)c1ccc(CN(Cc2ccc(C)cc2)S(=O)(=O)c2cccc([N+](=O)[O-])c2)cc1,-1%,i,i,7%,-21%,-3%
O=c1c2ccccc2ncn1Cc1nc2ccccc2s1,-2%,i,i,0%,21%,-2%
CC(C)Cc1nn2c(=O)cc(COC(=O)c3ccc(NC(=O)CCc4ccccc4)cc3)nc2s1,nt,nt,nt,0%,nt,nt
CCOc1ccccc1Nc1cc(C)nc2ccccc12,nt,i,?,2%,nt,nt
C=CCn1c(SCc2csc(C)n2)nc2sc3c(c2c1=O)CCCCC3,0%,i,i,3%,?,10%
C=CCNc1ncnc2c1[nH]c1ccccc12,-4%,?,i,-1%,5%,-1%
Cc1sc2ncnc(SCC(=O)NC3CC3)c2c1C,nt,i,21µM*,3%[38.3 µM],-3%,-11%
COc1ccc2c(c1)[nH]c1c(=O)n(CC3CCCO3)cnc12 (stereo unspecified),1%,i,21µM*,3%[38.3 µM],-5%,1%

# Source: PubChem
